Compounds without any hit were thinned out: in the full panel of roughly 79,000, 15% have a hit. Unmarked numbers belong to inactive results. Activity calls are given as the source filed them. Rule as the data show it: active = growth inhibition above about 70%; inactive = the rest.

This assay can be described thus: NCI Yeast Anticancer Drug Screen. Data for the wt2 strain (AID 169).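 Also: 0% = growth of vehicle-treated yeast cultures.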 The note with it: S. cerevisiae wt2 strain growth inhibition, stronger effect = higher value. The procedure:
Growth inhibition of yeast strains with defined genetic alterations is measured as a screen for potential anti-cancer activity. Selected strains with alterations in DNA damage repair or cell cycle control were exposed to compounds and growth inhibition was measured relative to vehicle treated controls. The strain used in this assay is wt2

Consider `COc1ccc(N2CN(C)CSC2=S)cc1`, for which the growth inhibition is -25% (at 1.2 µM); -15% (at 3.7 µM); -22% (at 11.0 µM); -7% (at 33.0 µM); 58% (at 100.0 µM).
On the same counts, the results for `CCCCCC#CCOC(=O)C(=[N+]=[N-])P(=O)(c1ccccc1)c1ccccc1` are 4%, 10%, 5%, 5% and 97% (active).
The corresponding values for `CCCCC(=O)c1c(O)nc2sccn2c1=O` are 7%, 19%, 86% (active), 98% (active) and 99% (active).
Consider `Cn1c2nc3ccccc3c-2nc2ccccc21`, for which the growth inhibition reads like this: (at 1.2 µM) 7%; (at 3.7 µM) 33%; (at 11.0 µM) 83% (active); (at 33.0 µM) 96% (active); (at 100.0 µM) 96% (active).
Consider `Cc1cccc2c1N=C(C(F)(F)F)CC2=O`, for which the growth inhibition by setting is: (at 1.2 µM) -2%; (at 3.7 µM) -2%; (at 11.0 µM) -1%; (at 33.0 µM) 6%; (at 100.0 µM) 40%.
For `CN(N=O)C(=O)N[C@@H](C=O)[C@@H](O)[C@H](O)[C@H](O)CO`, the growth inhibition by setting is: (at 1.2 µM) -3%; (at 3.7 µM) 0%; (at 11.0 µM) -2%; (at 33.0 µM) -1%; (at 100.0 µM) -1%.
As to `O=C1NC(c2c(Cl)cccc2Cl)Nc2ccccc21` (stereo not given), the growth inhibition runs as follows: (at 1.2 µM) -28%; (at 3.7 µM) -32%; (at 11.0 µM) -26%; (at 33.0 µM) 39%; (at 100.0 µM) 89% (active).
The corresponding values for `O=C1c2cccc3cc([N+](=O)[O-])cc(c23)C(=O)N1CCN1CCCC1` are -11%, 0%, 12%, 7% and 19%.
